# This is a sample that favours compounds with a hit; in the whole collection about 19% have one here.
# HT1080NT lethal – kills 2HG-producing HT-1080-NT fibrosarcoma cells. HT-1080-NT fibrosarcoma viability, CellTiter-Glo ATP luminescence, 48 h. Potency, µM (top dose mostly 46.1 µM), actives largely listed as cytotoxic. 360,000 compounds, 1.6% hits;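 further: NT is the 2HG producing partner of a matched IDH1 knockdown line; nearly all actives have a fitted effect of over 55% in size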
#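 Compounds were tested in concentration-response format on HT-1080-NT cells for 48 hours at 37 degrees C. Cell viability came from CellTiter-Glo luminescence; curves were classified by r2, response magnitude and activity.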
# TDP1 cell CPT – DT40-hTDP1 cell growth loss with CPT; chicken DT40 Tdp1-/-;hTDP1 cells + 20 nM CPT, ATP luminescence, 48 h; AID 686979; Potency, µM (doses to about 46.2 µM), usual class: inhibitors; 420,000 compounds, 12% hits; further: nearly all actives have a fitted effect of over 55% in size
#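 Chicken DT40 Tdp1-/- cells stably complemented with human TDP1 were seeded at 400 cells/well in medium containing 20 nM camptothecin, exposed to pin-transferred compounds, and grown at 37 °C for at least 48 hr. Viability was read as ATP luminescence.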
# TDP1 cell noCPT – qHTS for Inhibitors of human tyrosyl-DNA phosphodiesterase 1 (TDP1): qHTS in cells in absence of CPT | AID 686978, 2013 | 420,000 compounds, 15% hits | DT40 Tdp1-/- hTDP1 cells, no CPT, ATP luminescence, 48 h | Potency, µM (titrated, usually from 46.2 µM), actives largely listed as inhibitors; further: nearly all actives have a fitted effect of over 55% in size
#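 Growth kinetics read by CellTiter-Glo luminescence after ≥48 hr at 37 °C. Cells: DT40 Tdp1-/- stably carrying human TDP1, 400 per well, compound exposure in the absence of CPT (DMSO vehicle).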
# HT1080 IDH1KD tx – toxicity to HT-1080 IDH1 knockdown cells (counter line); HT-1080 IDH1 knockdown viability, ATP luminescence, 48 h; Potency, µM (highest dose often 46.1 µM), actives largely listed as cytotoxic; 360,000 compounds, 2% hits; AID 686971
#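 Using the IDH1-knockdown HT-1080 line run in the same batch and compound series as the NT line, viability after 48 h at 37 °C was determined by CellTiter-Glo luminescence and expressed as % activity.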
# IL-1B inflam inh – inhibitors of inflammasome signaling (IL-1 beta secretion). THP-1 LPS/ATP IL-1B secretion, AlphaLISA, 16 h; active compounds read low. 360,000 compounds, 4.7% hits. activity change, % at 57.5 µM; in the data active means activity change below about -50%; inconclusive means mostly about -30% to -49%
#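 Secreted IL-1B measured by AlphaLISA bead assay after 16 h compound exposure of THP-1 cells; compounds (final up to 57.5 uM) added 1 h before LPS (250 ng/mL) and ATP (1.25 mM) stimulation; lower signal means less secretion.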
# A number is an active result; i = inactive; ? = inconclusive; nt = not tested or not shown; [ ] = another dose, or the depositor's remark. Unless noted, the call rests on the fitted dose curve; in most records, active means well fitted curve in the direction sought with a large enough effect; inconclusive means small, poorly fitted or top-dose-only effect, or another doubt; inactive means no such curve, though single readings can be large; an effect the other way counts as inactive or inconclusive.
SMILES,HT1080NT lethal,TDP1 cell CPT,TDP1 cell noCPT,HT1080 IDH1KD tx,IL-1B inflam inh
CCOC(=O)C1(Cc2cccc(F)c2)CCN(Cc2cnn(CC)c2C)CC1,i,?,?,i,i
Cc1nn(C)c(Cl)c1NC(=O)OCc1ccc(Cl)cc1Cl,i,15µM,13µM,i,i
COCOCCn1cc(CN2CCS(=O)(=O)N(Cc3ccc(-c4ccc(OC)nc4)cc3)C(C(C)C)C2=O)nn1 (stereo unspecified),i,13µM,8.2µM,i,i
CCOC(=O)c1c(C)oc2c1c(C=NCCO)c(O)c1ccccc12,?,i,?,23µM,-112
COc1ccc(CNC(=O)C(C)n2c(=O)cc(C)c3c(C)nn(-c4ccccc4)c32)cc1 (stereo unspecified),nt,i,i,nt,nt
COc1ccc(S(=O)(=O)N2CCN(CC(=O)c3ccc(O)c(O)c3)CC2)cc1,i,?,?,i,i
COc1ccc(CN(Cc2cccn2C)S(=O)(=O)c2cccc(C(F)(F)F)c2)cc1,i,18.4µM,?,i,i
O=C(CN1CCN(Cc2ccc3c(c2)OCO3)CC1)Nc1cc(S(=O)(=O)N2CCCC2)ccc1Cl,i,?,16µM,i,i
O=C(COc1ccccc1)Nc1sc2c(c1C(=O)Nc1ccccc1)CCCCC2,nt,?,0.46µM,nt,nt
COc1cccc(CNC(=O)CSc2ccc(-c3sc(-c4ccccc4)nc3C)nn2)c1,nt,?,18µM,nt,nt
OCC1CCCCN1CC(O)COC(c1ccc(F)cc1)c1ccc(F)cc1 (stereo unspecified),i,i,?,i,i
Cc1nn(-c2ccccc2)c2sc(C(=O)OCc3nnc(-c4ccccc4)o3)cc12,i,i,?,i,i
CC(C)CC(COCc1ccc(Cl)cc1)N1CCN(C(=O)c2ccc(Cl)cc2Cl)CCC1=O (stereo unspecified),?,23µM,?,?,i
CCC(Sc1nnc(C)n2c1cc1sccc12)C(=O)Nc1ccccc1F (stereo unspecified),nt,?,20.6µM,nt,nt
O=C(NC(NC(=S)Nc1ccc(Cl)c(Cl)c1)C(Cl)(Cl)Cl)c1ccco1 (stereo unspecified),?,21µM,18µM,?,-63
CCc1ccc(OCC(=O)N(Cc2ccc(C(C)C)cc2)C2CCS(=O)(=O)C2)cc1 (stereo unspecified),nt,16µM,?,nt,nt
Cc1noc(C)c1-c1ccc(C(=O)NCc2cccs2)c2occc12,i,?,?,i,i
Cn1c(SCC(=O)Nc2ccc(Br)cn2)nnc1C1CC1,i,i,i,i,i
N#CC1(CCCN2CCCCC2)c2ccccc2CCc2ccccc21,i,?,?,i,-57
Cn1c(=O)c([N+](=O)[O-])c(NCCCn2ccnc2)c2ccccc21,i,i,i,i,nt
O=C(NC1CC(=O)N(c2ccc(Cl)cc2)C1)c1ccc(S(=O)(=O)N2CCOCC2)cc1 (stereo unspecified),nt,i,i,nt,nt
CCOc1ccc(C(C)C)cc1S(=O)(=O)Nc1cccc(-c2ccc(N3CCOCC3)nn2)c1,nt,?,14.6µM,nt,nt
Cc1ccc2nc(N/N=C/c3ccccc3F)nc(-c3ccccc3)c2c1,i,?,?,i,-52.6
CN(Cc1ccc(Cl)c(Cl)c1)C(=O)c1ccccc1SCC(=O)N1CCCC1,i,?,21µM,i,-72
COc1ccc(-c2cc(=O)c3c(O)cc(O)cc3o2)cc1,i,?,23.7µM,i,?
SMILES,HT1080NT lethal,TDP1 cell CPT,TDP1 cell noCPT,HT1080 IDH1KD tx,IL-1B inflam inh
COC(=O)C1=C(C)N(CC2CC2)C(=O)N[C@H]1c1ccccc1,i,i,i,i,i
COc1ccc(CN(C)CC2CCCN(CCc3ccc(F)cc3)C2)cc1OC (stereo unspecified),?,16µM,23µM,i,?
COc1ccc([N+](=O)[O-])c(S(=O)(=O)c2ccc(Cl)cc2)n1,23µM,1µM,0.65µM,8.2µM,-95
COc1cccc(C(C)(O)c2nc(-c3ccc4ccccc4c3)cs2)c1 (stereo unspecified),?,?,?,?,i
CC1=CC(C)(C)Nc2ccc(OC(=O)CCN3C(=O)c4ccccc4C3=O)cc21,?,3.26µM,3.66µM,?,-98.9
CCN(Cc1ccccc1)C(c1ccc(C)cc1)c1nnnn1C(C)(C)CC (stereo unspecified),i,?,13µM,?,i
COc1ccc(-c2csc(-c3ccccc3)n2)c(OC)c1,i,i,i,i,i
NCC(c1ccc(Cl)cc1Cl)c1c[nH]c2ccccc12 (stereo unspecified),?,18µM,23µM,?,-88
Cc1nnc(SCC(=O)Nc2ccc([N+](=O)[O-])cc2)n1C,i,i,i,i,i
CCOc1cc(/C=C/c2ccc3cccc([N+](=O)[O-])c3n2)ccc1O,i,?,18.4µM,i,i
COc1cccc(C(NC(C)=O)c2nc(-c3ccc(F)c(Cl)c3)cs2)c1 (stereo unspecified),i,i,i,i,i
O=C(Nc1nccs1)c1cc2sccc2n1Cc1ccc(Cl)cc1,i,i,i,i,i
COc1ccccc1-c1nn2c(-c3ccco3)nnc2s1,i,?,18.4µM,i,i
Clc1ccc(OCc2nn3c(-c4ccco4)nnc3s2)cc1,i,?,18.4µM,i,i
Cc1ccc(O)c(NC(=O)CCS(=O)(=O)c2nc(-c3cccs3)cc(C(F)(F)F)n2)c1,nt,2.6µM,5.8µM,nt,nt
CCC1CCCCN1C(=O)CSc1nc2c([nH]c3ccccc32)c(=O)n1-c1ccc(OC)cc1 (stereo unspecified),nt,?,18µM,nt,nt
COc1nc(OC)nc(Oc2ccc(Cl)cc2[N+](=O)[O-])n1,i,i,i,i,i
O=C(NCCc1ccc(Cl)cc1)c1cc(S(=O)(=O)N2CCCC2)ccc1F,i,26µM,16µM,i,i
COCCn1c(N2CCN(c3ccc(OC)cc3)CC2)nc2c1c(=O)n(C)c(=O)n2C,i[9.24 µM],?,?,i,i
COc1cc2c3nnc(-c4ccc(F)cc4)c-3cn(Cc3cccc(C)c3)c2cc1OC,i,1.8µM,2.6µM,i,-98
c1ccc(Nc2nc(Nc3ccccc3)nc(-n3cccn3)n2)cc1,nt,7.1µM,5µM,nt,nt
O=C(Nc1cccc(Cl)c1Cl)c1cc(S(=O)(=O)N2CCC3(CC2)OCCO3)ccc1F,nt,?,23µM,nt,nt
COc1cccc(-c2c(C(=O)N/N=C/c3ccsc3)nnn2-c2nonc2N)c1,i,i,i,i,i
COC(=O)c1ccc(Nc2ncnc3c2cnn3C)cc1,nt,i,i,nt,nt
N#Cc1nc(-c2cccs2)oc1NCCCN1CCOCC1,i,i,i,?,i
O=C(NC1CC1)c1cccc(NC(=O)C2CCC2)c1,i,i,i,i,i
Cc1cc(C(=O)N2CCCC(Nc3ccccc3)C2)c2ccc(F)cc2n1 (stereo unspecified),i,i,i,i,i
